Results published in PubChem BioAssay.
Active and inactive are the calls of the source.

Assays:
[1] = target: Albumin (Bos taurus) (UniProt P02769); experiment: bovine serum albumin binders on microarray, profiling panel, artefact control for SMM control protein annotation, biochemical, small-molecule microarray, Alexa647 label, 635/667 nm fluorescence (AID 1118); details: BSA-A647 binding, fluorescence 635 nm, higher = more signal;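 further: score merges 667 nm emission intensity and signal-to-noise per printed compound spot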
[2] = small-molecule microarray binders of probe aXIP, primary screen, biochemical, NeuroSMM set, 635/667 nm fluorescence (AID 1119); details: higher = more signal, called active from +8 up or from −8 down;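 further: probe is the protein aXip251-270 applied at 1 µg/mL to compound-printed slides; binding of probe to printed compounds measured as 667 nm fluorescence plus signal to noise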
[3] = small-molecule binders of probe aNOTCH3, primary screen, biochemical, small-molecule microarray, 635/667 nm fluorescence (AID 1120); details: higher = more signal;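 further: probe is a biotin-tagged antibody raised against NOTCH3 rather than NOTCH3 protein; score merges spot fluorescence near 667 nm with spot signal to noise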
[4] = small-molecule binders of probe aNOTCH2, primary screen, biochemical, small-molecule microarray, 635/667 nm fluorescence (AID 1121); details: higher = more signal;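 further: score merges feature fluorescence read at 667 nm with its signal to noise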
[5] = target: Carbonic anhydrase 2 (Homo sapiens) (UniProt P00918); experiment: CAII small-molecule binders, profiling panel, biochemical, small-molecule microarray, Alexa647-labelled CAII (AID 1122); details: CAII-A647 binding fluorescence, higher = more signal
[6] = COS7 lysate on small-molecule microarray, probe aHis, 635 nm (AID 1123); details: COS7 cell lysate, fluorescence, higher = more signal;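 further: z-score combines 667nm fluorescence intensity with signal-to-noise per printed compound spot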
[7] = compound binding in COS7 lysate, probe aLAP1, primary screen, cell lysate, small-molecule microarray (AID 1124); details: probe aLAP1, fluorescence, higher = more signal;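 further: lysate comes from COS7 cells expressing LAP1 and is applied at 0.3 µg/mL; score merges spot fluorescence near 667 nm with signal-to-noise over triplicate slides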
[8] = system: Sam68 (KHDRBS1); experiment: Sam68 small-molecule binders, primary screen, biochemical, small-molecule microarray, 635 nm fluorescence (AID 1125); details: small-molecule microarray binding, higher = more signal;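 further: score merges 667 nm channel intensity with signal to noise over triplicate slides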
[9] = system: Chordin-like protein 2 (CHRDL2); experiment: CHRDL2 small-molecule binders, primary screen, biochemical, small-molecule microarray, 635 nm fluorescence (AID 1126); details: small-molecule microarray binding, fluorescence 635 nm; higher = more signal;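 further: printed compound slides probed with Chrdl2 protein at 4 µg/mL for 1 h at 4 C; score merges 667 nm emission intensity with signal to noise over three replicate slides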
[10] = target: Concanavalin-A (Canavalia ensiformis) (UniProt P02866); experiment: ConA small-molecule binders, primary screen, artefact control for SMM control protein annotation, biochemical, small-molecule microarray, Alexa647 label, 635 nm (AID 1127); details: ConA-A647 binding fluorescence, higher = more signal;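 further: z combines 667 nm emission intensity with signal-to-noise across three replicate slides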
[11] = anti-His antibody binders, primary screen, artefact control for SMM control protein annotation, biochemical, small-molecule microarray, 635 nm fluorescence (AID 1128); details: anti-His Alexa647 antibody binding, higher = more signal;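 further: score merges feature fluorescence with signal-to-noise for each printed compound spot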
[12] = system: Human papillomavirus type 1a E7 protein (residues 1-88); experiment: HPV1a E7 small-molecule binders, primary screen, biochemical, small-molecule microarray, residues 1-88, 635 nm (AID 1129); details: small-molecule microarray binding, fluorescence 635 nm; higher = more signal
[13] = target: Focal adhesion kinase 1 (Homo sapiens) (UniProt Q05397); experiment: small-molecule microarray binders of FAK, primary screen, biochemical, 635/667 nm fluorescence, BSA, DTT (AID 1130); details: PTK2 binding, 635 nm fluorescence, higher = more signal;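 further: composite of spot emission at 667 nm and signal to noise over triplicate slides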
[14] = system: Fibrinogen (Alexa647-labelled); experiment: fibrinogen binders on compound microarrays, profiling panel, artefact control for SMM control-protein annotation, biochemical, small-molecule microarray, 635/667 nm fluorescence (AID 1131); details: fibrinogen-A647 binding fluorescence, higher = more signal;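 further: z-score merges 667 nm fluorescence with per-spot signal-to-noise over triplicate slides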
[15] = target: Follistatin (Homo sapiens) (UniProt P19883); experiment: follistatin binders on small-molecule microarrays, primary screen, biochemical, small-molecule microarray, 635/667 nm fluorescence (AID 1132); details: FST binding, 635 nm fluorescence, higher = more signal
[16] = target: Fibroblast growth factor 2 (Homo sapiens) (UniProt P09038); experiment: FGF2 binders on small-molecule microarrays, primary screen, biochemical, small-molecule microarray, 635/667 nm fluorescence (AID 1133); details: small-molecule microarray binding, FGF2, fluorescence 635/667; higher = more signal
[17] = mitochondrial membrane potential change in A549 cells, profiling panel, cell-based, JC-1 fluorescence, basal, 24 h, 100 nL (AID 1138); details: higher = more signal;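 further: A549 lung adenocarcinoma cells under basal conditions with no added stimulus; test concentration not given here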
[18] = system: Lefty1; experiment: Lefty1 binders on small-molecule microarrays, primary screen, biochemical, small-molecule microarray, 635/667 nm fluorescence (AID 1139); details: small-molecule microarray binding, fluorescence 635/667; higher = more signal
[19] = system: wheat germ agglutinin (Triticum aestivum), Alexa647-labelled; experiment: wheat germ agglutinin binders on compound microarrays, profiling panel, artefact control for SMM control-protein annotation, biochemical, small-molecule microarray, 635/667 nm fluorescence (AID 1140); details: WGA-A647 binding, 635 nm fluorescence, higher = more signal;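 further: score merges 667 nm feature emission with signal to noise over triplicate slides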
[20] = target: Luciferin 4-monooxygenase (Photinus pyralis) (UniProt P08659); experiment: firefly luciferase enzyme inhibitors, primary screen, biochemical, luminescence, purified enzyme, 2006 set (AID 1141); details: SteadyGlo luminescence, 30 min, higher = more signal, called active from +8 up or from −8 down;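 further: cell-free assay with purified firefly luciferase at 100 ng per well in PBS; test concentration not given here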
Sequence of Luciferin 4-monooxygenase (Photinus pyralis) (P08659 whole entry, looked up): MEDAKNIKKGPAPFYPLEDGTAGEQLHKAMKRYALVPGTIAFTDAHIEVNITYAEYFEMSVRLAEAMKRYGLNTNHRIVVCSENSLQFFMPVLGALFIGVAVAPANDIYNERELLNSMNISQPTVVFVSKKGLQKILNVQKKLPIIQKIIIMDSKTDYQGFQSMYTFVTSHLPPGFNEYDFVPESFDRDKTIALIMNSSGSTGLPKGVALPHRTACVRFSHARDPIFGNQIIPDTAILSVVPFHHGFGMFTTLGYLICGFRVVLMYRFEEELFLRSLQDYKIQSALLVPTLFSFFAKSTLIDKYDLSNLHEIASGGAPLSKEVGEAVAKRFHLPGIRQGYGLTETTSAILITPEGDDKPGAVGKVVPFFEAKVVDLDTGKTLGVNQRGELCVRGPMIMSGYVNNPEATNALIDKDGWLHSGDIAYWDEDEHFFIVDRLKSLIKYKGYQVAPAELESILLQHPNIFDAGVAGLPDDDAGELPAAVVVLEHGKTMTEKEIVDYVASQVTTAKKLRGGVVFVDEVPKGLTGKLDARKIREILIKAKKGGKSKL

Sequence of Focal adhesion kinase 1 (Homo sapiens) (Q05397 whole entry, looked up): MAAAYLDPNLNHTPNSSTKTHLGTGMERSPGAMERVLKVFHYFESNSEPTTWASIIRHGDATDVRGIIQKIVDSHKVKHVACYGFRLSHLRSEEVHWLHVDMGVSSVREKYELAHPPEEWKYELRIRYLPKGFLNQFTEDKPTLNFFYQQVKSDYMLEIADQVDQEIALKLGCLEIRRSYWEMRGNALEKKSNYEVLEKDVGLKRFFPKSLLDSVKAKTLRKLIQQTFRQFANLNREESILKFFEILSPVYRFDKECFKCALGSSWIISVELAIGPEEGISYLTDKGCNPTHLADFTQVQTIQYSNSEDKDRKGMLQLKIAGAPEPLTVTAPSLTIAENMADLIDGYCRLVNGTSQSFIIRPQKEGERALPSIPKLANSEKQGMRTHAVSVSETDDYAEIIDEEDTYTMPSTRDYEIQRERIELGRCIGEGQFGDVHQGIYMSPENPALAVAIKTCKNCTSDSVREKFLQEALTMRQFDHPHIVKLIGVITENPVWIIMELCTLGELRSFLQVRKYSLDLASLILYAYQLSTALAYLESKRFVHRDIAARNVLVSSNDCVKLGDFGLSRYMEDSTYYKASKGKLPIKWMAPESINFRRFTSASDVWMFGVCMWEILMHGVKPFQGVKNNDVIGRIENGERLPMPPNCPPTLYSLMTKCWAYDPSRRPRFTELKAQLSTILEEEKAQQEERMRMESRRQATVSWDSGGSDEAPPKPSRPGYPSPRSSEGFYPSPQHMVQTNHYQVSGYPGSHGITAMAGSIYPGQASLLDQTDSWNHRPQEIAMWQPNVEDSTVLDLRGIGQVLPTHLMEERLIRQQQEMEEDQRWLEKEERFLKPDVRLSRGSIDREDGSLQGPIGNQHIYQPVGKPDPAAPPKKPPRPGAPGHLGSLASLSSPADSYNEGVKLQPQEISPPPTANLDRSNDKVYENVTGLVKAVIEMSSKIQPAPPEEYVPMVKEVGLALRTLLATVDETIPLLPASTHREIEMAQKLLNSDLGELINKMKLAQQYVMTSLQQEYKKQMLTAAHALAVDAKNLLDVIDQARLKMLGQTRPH
Sequence of Albumin (Bos taurus) (P02769 whole entry, looked up): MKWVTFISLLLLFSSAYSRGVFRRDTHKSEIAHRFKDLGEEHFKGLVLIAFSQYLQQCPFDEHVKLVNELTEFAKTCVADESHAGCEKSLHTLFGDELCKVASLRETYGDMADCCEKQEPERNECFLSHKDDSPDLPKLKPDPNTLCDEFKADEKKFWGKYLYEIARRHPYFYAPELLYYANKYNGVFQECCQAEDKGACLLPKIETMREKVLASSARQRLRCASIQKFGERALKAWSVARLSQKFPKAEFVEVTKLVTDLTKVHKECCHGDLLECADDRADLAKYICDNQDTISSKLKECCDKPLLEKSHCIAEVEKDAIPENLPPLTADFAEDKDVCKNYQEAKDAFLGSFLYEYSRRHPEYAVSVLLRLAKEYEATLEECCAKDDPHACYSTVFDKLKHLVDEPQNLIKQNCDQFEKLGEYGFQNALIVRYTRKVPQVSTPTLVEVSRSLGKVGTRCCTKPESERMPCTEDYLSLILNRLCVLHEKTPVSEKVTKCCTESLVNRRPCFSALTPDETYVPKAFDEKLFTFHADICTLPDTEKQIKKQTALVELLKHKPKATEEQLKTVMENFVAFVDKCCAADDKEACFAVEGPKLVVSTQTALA
Sequence of Fibroblast growth factor 2 (Homo sapiens) (P09038 whole entry, looked up): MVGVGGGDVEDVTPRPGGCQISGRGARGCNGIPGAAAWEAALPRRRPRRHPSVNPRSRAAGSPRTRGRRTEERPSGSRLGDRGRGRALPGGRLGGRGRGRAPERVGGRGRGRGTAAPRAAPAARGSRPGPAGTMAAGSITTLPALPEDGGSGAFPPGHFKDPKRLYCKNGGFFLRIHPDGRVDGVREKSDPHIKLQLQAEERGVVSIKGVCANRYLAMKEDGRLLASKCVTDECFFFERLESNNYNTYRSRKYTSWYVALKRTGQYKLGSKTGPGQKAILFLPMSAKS
Sequence of Follistatin (Homo sapiens) (P19883 whole entry, looked up): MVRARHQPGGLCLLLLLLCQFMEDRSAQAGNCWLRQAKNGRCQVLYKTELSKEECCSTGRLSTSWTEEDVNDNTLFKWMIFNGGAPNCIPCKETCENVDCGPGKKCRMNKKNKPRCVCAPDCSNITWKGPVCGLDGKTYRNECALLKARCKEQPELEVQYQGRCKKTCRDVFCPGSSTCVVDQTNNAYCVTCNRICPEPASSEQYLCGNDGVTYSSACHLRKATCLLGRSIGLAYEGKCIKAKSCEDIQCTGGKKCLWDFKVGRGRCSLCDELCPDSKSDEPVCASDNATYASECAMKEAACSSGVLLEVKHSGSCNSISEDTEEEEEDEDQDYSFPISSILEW
Sequence of Concanavalin-A (Canavalia ensiformis) (P02866 whole entry, looked up): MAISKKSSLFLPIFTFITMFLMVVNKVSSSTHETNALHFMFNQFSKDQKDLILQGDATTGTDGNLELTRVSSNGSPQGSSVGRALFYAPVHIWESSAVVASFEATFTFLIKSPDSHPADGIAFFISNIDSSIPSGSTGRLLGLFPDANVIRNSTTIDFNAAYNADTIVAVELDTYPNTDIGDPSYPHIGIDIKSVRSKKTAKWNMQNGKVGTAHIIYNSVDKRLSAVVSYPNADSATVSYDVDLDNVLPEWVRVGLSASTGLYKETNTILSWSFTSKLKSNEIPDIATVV

SMILES	composite z-score [1]	composite Z-score [2]	composite z-score [3]	composite z-score [4]	composite z-score [5]	composite z-score [6]	composite z-score [7]	composite z-score [8]	composite z-score [9]	composite z-score [10]	composite z-score [11]	composite z-score [12]	composite z-score [13]	composite z-score [14]	composite z-score [15]	composite z-score [16]	z-score [17]	composite z-score [18]	composite z-score [19]	z-score [20]
COc1cc2c(cc1OC)CN(C(=O)[C@H]1[C@@H]3C(=O)O[C@@H](c4ccccc4)[C@@H](c4ccccc4)N3[C@@H](c3ccc(O)cc3)[C@]13C(=O)Nc1ccc(C#CC4(O)CCCCCC4)cc13)CC2	0.693	1.04 (inactive)	0.974	0.286	0.774	3.61	0.876	1.29	1.24	1.13	1.5	1.23	1.02	0.86	1.28	1.71	-1.23	0.59	1.31	-0.409 (inactive)
N#Cc1ccc(NN2C(C(O)CCc3ccccc3)C=CC3C(=O)N(c4ccccc4)C(=O)C32)cc1 (stereo not given)	1.06	0.265 (inactive)	0.123	0.0532	0.745	2.21	0.647	0.924	-0.794	0.831	1.31	1.08	0.945	0.846	0.353	-0.431	-0.3	-0.85	1.34	-0.98 (inactive)
CC(C)NC(=O)[C@@]1(Cc2ccccc2I)c2ccccc2C(=O)N(C2CCCCC2)[C@H]1c1ccc(CO)cc1	0.965	0.256 (inactive)	0.233	0.076	0.312	2.55	0.429	1.31	0.127	1.1	2.52	1.24	0.628	0.991	1.17	0.148	-0.105	0.227	0.916	0.95 (inactive)
COC(=O)Cn1c(C(=O)N2CCCC2)cc2c1C[C@H]1CN(C(=O)c3ccccc3)[C@@](Cc3ccccc3)(C(=O)OC)[C@@H]21	1.06	0.0529 (inactive)	-0.0647	0.0292	0.752	1.99	-0.263	0.185	-1.13	0.831	1.64	0.684	0.714	1.01	0.0488	-0.684	0.367	0.142	1.43	0.659 (inactive)
COCCOC(=O)N1C(=O)[C@@]2(c3cc(C#CCNC(N)=O)ccc31)[C@H](c1ccccc1OCCO)N1[C@H](c3ccccc3)[C@H](c3ccccc3)OC(=O)[C@H]1[C@@H]2C(=O)NC[C@H](O)c1ccccc1	0.679	0.25 (inactive)	0.163	-0.113	0.681	2.12	0.717	1.28	0.0781	1.08	1.06	1.2	0.499	0.943	1.28	0.472	-1.31	0.688	0.832	0.311 (inactive)
